Screening data as filed in PubChem BioAssay.
CHRM1 PAM: human CHRM1 positive allosteric modulation | activation, % at 3 µM | P11229 | CHO-K1 hM1, Fluo-8 calcium fluorescence, ACh EC20; 0% = ACh EC20, 100% = maximal ACh | hit rate 0.088% among 360,000; in the data active = activation above about 19%, passing the limit was not always enough
Target sequence (P11229 whole entry, looked up): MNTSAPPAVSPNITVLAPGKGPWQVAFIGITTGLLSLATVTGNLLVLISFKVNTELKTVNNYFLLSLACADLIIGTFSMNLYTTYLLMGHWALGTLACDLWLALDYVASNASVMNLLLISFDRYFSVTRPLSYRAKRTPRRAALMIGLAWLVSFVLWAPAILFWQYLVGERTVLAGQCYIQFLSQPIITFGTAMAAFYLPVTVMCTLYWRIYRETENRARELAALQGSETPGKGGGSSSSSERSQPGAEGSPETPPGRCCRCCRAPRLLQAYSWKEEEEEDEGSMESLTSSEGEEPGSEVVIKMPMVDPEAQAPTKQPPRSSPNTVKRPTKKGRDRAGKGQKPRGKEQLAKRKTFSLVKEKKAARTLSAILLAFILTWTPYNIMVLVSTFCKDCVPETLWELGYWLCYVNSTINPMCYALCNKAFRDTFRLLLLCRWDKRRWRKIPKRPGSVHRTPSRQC
CHO-K1 Ca ag: counter-screen for M1 agonists: effect in parental CHO-K1 cells. Fluo-8 calcium fluorescence; scaled to maximal ATP response, vehicle zero. activation, % at 3 µM. hit rate 0.48% among 360,000; in the data active = activation above about 15%;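 also: untransfected CHO-K1 host cells lacking M1 receptor as counterscreen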
M1 ag: activates human CHRM1 receptor; P11229; CHO-K1 hM1, Fluo-8 calcium fluorescence, agonist mode; 0% DMSO, 100% acetylcholine EC100; activation, % at 3 µM; hit rate 0.33% among 360,000; AID 588814;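 active = activation above the run's mean compound activation plus 3 SD, cut at about 16% in these data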;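 also: peak over basal fluorescence ratio within a 140 s kinetic read after compound addition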
CHO-K1 Ca antag: nonselective inhibitor or artifact in parental CHO-K1 cells. inhibition, % at 3 µM. ATP-induced calcium, Fluo-8 fluorescence. hit rate 0.6% among 360,000. AID 602250;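 active = inhibition above a per-plate cutoff, the plate's mean sample inhibition plus 3 SD, cut at about 24% in these data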;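 also: 0% = DMSO plus EC80 ATP and 100% = DMSO alone without ATP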
M1 antag: human CHRM1 antagonism | P11229 | CHO-K1 hM1, Fluo-8 calcium fluorescence, ACh EC80 antagonist | inhibition, % at 3 µM | hit rate 1.3% among 360,000 | AID 588852;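 active = percent inhibition above its own plate's cutoff, namely the mean of that plate's compound wells plus 3 SD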;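 also: peak over basal fluorescence ratio during 140 s after agonist addition; 0% = ACh EC80 plus DMSO and 100% = DMSO alone without agonist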
M1 PAM parental: nonselective activator or artifact in parental CHO-K1 calcium assay; activation, % at 3 µM; AID 602247; hit rate 0.02% among 360,000; ATP EC20, Fluo-8 calcium fluorescence; 0% at ATP EC20, 100% at ATP max;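 active = activation above the run cutoff, the mean activation of all test compounds plus 3 SD, cut at about 40% in these data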;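 also: peak over basal fluorescence ratio in a 140 s read after ATP addition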
Active calls of the source: *; · = no result given. Hits are enriched below; roughly 2.3% of the tested compounds scored in any of these assays.

SMILES | CHRM1 PAM | CHO-K1 Ca ag | M1 ag | CHO-K1 Ca antag | M1 antag | M1 PAM parental
N=c1sccn1Cc1ccccc1F | -8 | 0 | 17* | -22 | 3 | -7
Cc1c2ccncc2c(C)c2c1[nH]c1ccccc12 | -5 | 5 | 2 | 14 | -14 | 10
Cc1cccc(C)c1-n1nnnc1C(c1ccnc2ccccc12)N1CCC2(CC1)C(=O)NCN2c1ccccc1 (stereo unspecified) | -4 | 4 | -2 | -9 | -8 | 16
CC1(C)CCCN1CCC(C(N)=O)(c1ccccc1)c1ccccc1 | -29 | 2 | -8 | -17 | 99* | 26
C#C[C@]1(O)CCC2C3C(=O)C=C4C=CCC[C@]4(C)C3CC[C@@]21C (stereo partly specified) | -7 | 7 | 1 | -5 | 0 | 4
COC(=O)C1=C(c2cccc(OCc3ccccc3)c2)C[C@@H]2CC[C@H]1N2C(=O)NCCOc1ccccc1 | 9 | 0 | 0 | -14 | 0 | 19
O=C1NC(=O)N(c2ccccc2)C(=O)/C1=C/c1ccc(Sc2ccccc2)o1 | 8 | 9 | -4 | -5 | 5 | 9
C#C[C@]1(O)CC[C@H]2[C@@H]3CCC4=Cc5nc6nc7ccccc7n6cc5C[C@]4(C)[C@H]3CC[C@@]21C | -2 | 2 | -1 | 4 | -26 | -9
Cc1cc(Cl)ccc1C(=O)C1CCCN(C2CCSCC2)C1 (stereo unspecified) | -33 | 0 | -13 | -15 | 84* | 11
COc1ccc(-n2nnnc2C(c2ccnc3ccccc23)N2CCC(n3c(=O)[nH]c4ccccc43)CC2)cc1 (stereo unspecified) | -6 | 2 | -6 | -4 | -10 | 20
C[C@H]1CC[C@@H]2N(C1)C[C@H]1[C@@H]3C[C@H]4[C@@H](CC(=O)[C@H]5C[C@@H](O)CC[C@@]54C)[C@@H]3CC[C@H]1[C@]2(C)O | -28 | 0 | -10 | -6 | 86* | -5
CCC(=O)c1c(O)n(C2CCCCCC2)c(=O)[nH]c1=O | 1 | 0 | -3 | 28* | -1 | -6
CC(=O)N1CCC(N2CCCC(C(=O)c3cccc(Cl)c3)C2)CC1 (stereo unspecified) | -34 | 0 | -14 | -5 | 48* | 19
COc1ccc(C(=O)C2CCCN(Cc3ccc(F)cc3F)C2)cc1F (stereo unspecified) | -26 | 2 | -8 | -14 | 71* | 10
CCOc1cc2c(cc1OCC)-n1cccc1C(c1ccc(OC)cc1)NC2 (stereo unspecified) | 4 | 18* | -5 | 3 | -7 | 14
CNC(=O)O/N=C(\C)Cc1nnn(-c2cc(C)on2)n1 | 2 | 1 | 0 | -1 | 3 | -9
Cc1ccc(-c2cc(-c3ccccc3)cc(-c3ccccc3)[n+]2-c2ccc(C(=O)O)cc2)cc1 | 15 | 0 | 0 | -14 | -7 | -1
Fc1ccc(C(OCCN2CCCC2)c2ccc(F)cc2)cc1 | -23 | 1 | -9 | -1 | 79* | 6
O=c1[nH]c2ccccc2n1C1CCN(CCCC(c2ccc(F)cc2)c2ccc(F)cc2)CC1 | -10 | 0 | 21* | 14 | 7 | -13
CN1CCc2nc(N)c(C#N)c(-c3ccccc3)c2C1 | -20 | 0 | -8 | -14 | 34* | 1
COc1ccc(-n2nnnc2C(c2cccc(OC)c2OC)N2CCC(n3c(=O)[nH]c4ccccc43)CC2)cc1 (stereo unspecified) | 8 | 4 | 23* | -1 | -6 | 10
COc1ccccc1-n1c(O)c(/C=N/N2CCCCC2)c(=O)n(-c2ccccc2OC)c1=S | 4 | 1 | 13 | -2 | 3 | 0
Cc1ncc(CN2CCCC(C(=O)c3ccc(C(C)(C)C)cc3)C2)s1 (stereo unspecified) | -30 | 7 | -10 | -5 | 87* | 1
CNc1ccc2oc(C[C@H]3O[C@@]4(CC[C@H]3C)O[C@H]([C@H](C)C(=O)c3ccc[nH]3)[C@H](C)C[C@H]4C)nc2c1C(=O)O | -21 | 33* | 105* | 49* | 94* | -5
N#CC1=C(N)Oc2c(c(=O)oc3ccccc23)C1c1cccnc1 (stereo unspecified) | 6 | 0 | -2 | -11 | -12 | 6
Cc1ccc(OCCOc2cccc(C=C3C(=O)NC(=O)NC3=O)c2)c(C)c1 | -3 | 1 | -4 | 5 | -9 | 5
C=CCn1c(O)c(C(CC)=NCC2CCCO2)c(=O)[nH]c1=O (stereo unspecified) | 1 | 0 | -1 | -3 | 8 | 5
O=C(OC1CCN(CCCl)CC1)C(c1ccccc1)c1ccccc1 | -26 | 0 | -7 | 8 | 82 | 0
